Assay results: PubChem BioAssay AID372 (MTDP, 2006)
Out of some 100,000 compounds screened, about 770 (0.77%) were called active. The sample holds actives, similar compounds and a random draw of the others, so the mix is not that of the screen. Values without a mark were called inactive. No stated cut-off is given here; in the data, active means inhibition above about 50%; inactive means the rest.

What follows are compounds tested against Gag-Pol polyprotein (Human immunodeficiency virus type 1 group M subtype B (isolate HXB2)) (UniProt P04585) (assay: RNase H inhibition, HIV 1 Gag Pol polyprotein, FRET biochemical assay, screening (AID 372)). Details: HIV-1 RT RNase H, FRET RNA/DNA substrate fluorescence; at 10 µM; hits give high values.

Row | SMILES | inhibition
1 | O=C(Nc1ccc(Cl)c(Cl)c1)c1cccc2ccccc12 | 8%
2 | COc1ccc(C(N)=O)cc1NC(=O)c1cccs1 | 0%
3 | O=C(O)C1Nc2c(cccc2[N+](=O)[O-])C2C=CCC12 (stereo not drawn) | 17%
4 | COc1cc(Cc2ccc(N/C=C/C(=O)c3ccc(Br)cc3)c(OC)c2)ccc1N/C=C/C(=O)c1ccc(Br)cc1 | 25%
5 | COc1cc(/C=C2\SC(=S)NC2=O)cc(Cl)c1OCCOc1ccccc1Cl | 26%
6 | O=C(/C=C/c1cccc2ccccc12)Nc1ccc(Nc2ccccc2)cc1 | 25%
7 | COc1ccccc1/C=C(\C#N)C(N)=O | 0%
8 | CC1=C/C(=N/S(=O)(=O)c2ccc(C)cc2)C=C(Cl)C1=O | 17%
9 | N#CC1=C(SCC(=O)Nc2ccccc2)NC(=O)CC1c1ccco1 (stereo not drawn) | 7%
10 | Cc1cc(C)c(N2C(=O)c3ccc(-c4nc5ccccc5c(=O)o4)cc3C2=O)c(C)c1 | 54% (active)
11 | Cc1ccccc1OCCOc1ccc(/C=c2\sc3nc4ccccc4n3c2=O)cc1 | 5%
12 | Cc1ccc(NC(=O)C(C(C)C)N2C(=O)c3ccccc3C2=O)c(C)c1 (stereo not drawn) | 12%
13 | COC(=O)c1sccc1NS(=O)(=O)c1ccc(OC)cc1 | 0%
14 | O=C(N/N=C/c1ccc(/C=N/NC(=O)c2cccc([N+](=O)[O-])c2)cc1)c1cccc([N+](=O)[O-])c1 | 12%
15 | CCOc1ccc(C2=CC(=O)C(c3ccccc3)CC2)cc1 (stereo not drawn) | 22%
16 | CCOc1cccc2c1N(C(=O)c1ccccc1)C(C)(C)C(=S)C2=C1SC(C(=O)OC)=C(C(=O)OC)S1 | 45%
17 | CCOc1ccccc1N(CC(=O)N/N=C(\C)c1cccc(Br)c1)S(C)(=O)=O | 66% (active)
18 | Cc1ccccc1/C=N/NC(=O)c1cc(O)cc(O)c1 | 2%
19 | O=C(/C=C/c1cccc([N+](=O)[O-])c1)Nc1ccc(-c2nc3ccccc3o2)cc1 | 54% (active)
20 | Cc1ccc(C(=O)Nc2ccc3oc(-c4ccccc4Cl)nc3c2)cc1[N+](=O)[O-] | 55% (active)
21 | COc1ccc(OC)c(C2C(C(C)=O)=C(O)C(=O)N2CC2CCCO2)c1 (stereo not drawn) | 0%
22 | O=C(Nc1ccc(Cl)c(Cl)c1)OCCOc1cccc(Br)c1 | 44%
23 | COc1ccc(-c2c(C#N)c(N)nc(SCC(=O)OCc3ccccc3)c2C#N)cc1 | 15%
24 | O=C(COc1ccc(/C=N/NS(=O)(=O)c2ccccc2)cc1)Nc1ccc(F)cc1 | 4%
25 | CCc1ccccc1N/C=C(\C#N)c1nc(-c2ccc(Cl)cc2)cs1 | 8%
26 | O=C1C=CC(=NS(=O)(=O)c2ccc(F)cc2)C=C1 | 43%
27 | C=CCC(C(=O)c1ccccc1)C(=O)C(C)(C)OC (stereo not drawn) | 7%
28 | COc1cccc(C(=O)Nc2ccc(-c3nc4cc(C)ccc4o3)c(O)c2)c1 | 36%
